Measurements published in the supplement of paper PMC8728848.
This is one part of a sample in which the strongest signals are shown more often than they occur.

Key:
Assay in all cases: glycan array binding signal (z-score within array); higher = stronger binding
Conditions in all cases: glycan notation: IUPAC condensed, linker removed
[1] = target: Fuc(a1-2)Gal(b1-3)GalNAc(b1-3)Gal
In short: (§1)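 The binding signal is a Z-score computed within each array. Data were drawn from 3228 arrays in the Consortium for Functional Glycomics database, restricted to those with a known protein sequence. Scores were averaged over arrays of the same protein sequence at different concentrations or buffers, and over linkers, and negative values can be taken as non-binding.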

Fuc(a1-2)Gal(b1-4)Glc = target: Fuc(a1-2)Gal(b1-4)Glc
In short: as §1

[2] = target: Fuc(a1-2)Gal(b1-4)GlcNAc(b1-2)Man(a1-3)[Fuc(a1-2)Gal(b1-4)GlcNAc(b1-2)Man(a1-6)]Man(b1-4)GlcNAc(b1-4)[Fuc(a1-6)]GlcNAc
In short: as §1

[3] = target: Fuc(a1-2)[Gal(a1-3)]Gal(b1-3)GalNAc(b1-3)Gal(a1-4)Gal(b1-4)Glc
In short: as §1

[4] = target: Fuc(a1-2)[Gal(a1-3)]Gal(b1-3)GlcNAc
In short: as §1

[5] = target: Fuc(a1-2)[Gal(a1-3)]Gal(b1-4)GlcNAc(b1-2)Man(a1-3)[Fuc(a1-2)[Gal(a1-3)]Gal(b1-4)GlcNAc(b1-2)Man(a1-6)]Man(b1-4)GlcNAc(b1-4)GlcNAc
In short: as §1

[6] = target: Fuc(a1-2)[Gal(a1-3)]Gal(b1-4)GlcNAc(b1-6)GalNAc
In short: as §1

Gal(a1-3)Gal(b1-3)GlcNAc = target: Gal(a1-3)Gal(b1-3)GlcNAc
In short: as §1

[7] = target: Gal(a1-3)Gal(b1-3)GlcNAc(b1-6)GalNAc
In short: as §1

[8] = target: Gal(a1-3)Gal(b1-4)GlcNAc(b1-3)GalNAc
In short: as §1

Gal(a1-4)GlcNAc = target: Gal(a1-4)GlcNAc
In short: as §1

Gal(b1-3)Gal = target: Gal(b1-3)Gal
In short: as §1

Gal(b1-3)Gal(b1-4)GlcNAc = target: Gal(b1-3)Gal(b1-4)GlcNAc
In short: as §1

[9] = target: Gal(b1-3)GlcNAc(a1-6)Gal(b1-4)GlcNAc
In short: as §1

Gal(b1-3)GlcNAc(b1-2)Man = target: Gal(b1-3)GlcNAc(b1-2)Man
In short: as §1

[10] = target: Gal(b1-3)GlcNAc(b1-3)Gal(b1-3)GlcNAc
In short: as §1

[11] = target: Gal(b1-3)GlcNAc(b1-6)GalNAc
In short: as §1

[12] = target: Gal(b1-3)[Fuc(a1-4)]GlcNAc(b1-3)Gal(b1-3)[Fuc(a1-4)]GlcNAc
In short: as §1

Gal(b1-4)Glc6S = target: Gal(b1-4)Glc6S
In short: as §1

[13] = target: Gal(b1-4)GlcNAc(a1-6)Gal(b1-4)GlcNAc
In short: as §1

Gal(b1-4)GlcNAc(b1-2)Man = target: Gal(b1-4)GlcNAc(b1-2)Man
In short: as §1

[14] = target: Gal(b1-4)GlcNAc(b1-3)Gal(b1-3)GlcNAc
In short: as §1

[15] = target: Gal(b1-4)GlcNAc(b1-3)Gal(b1-4)GlcNAc(b1-3)Gal(b1-4)GlcNAc(b1-2)Man(a1-3)[Gal(b1-4)GlcNAc(b1-3)Gal(b1-4)GlcNAc(b1-3)Gal(b1-4)GlcNAc(b1-2)Man(a1-6)]Man(b1-4)GlcNAc(b1-4)GlcNAc
In short: as §1

[16] = target: Gal(b1-4)GlcNAc(b1-6)GalNAc
In short: as §1

Gal3S(b1-3)GalNAc = target: Gal3S(b1-3)GalNAc
In short: as §1

Gal3S(b1-4)Glc = target: Gal3S(b1-4)Glc
In short: as §1

[17] = target: Gal3S(b1-4)[Fuc(a1-3)]GlcNAc
In short: as §1

[18] = target: Gal3S(b1-4)[Fuc(a1-3)]GlcNAc6S
In short: as §1

Gal4S(b1-4)GlcNAc = target: Gal4S(b1-4)GlcNAc
In short: as §1

Gal6S(b1-4)GlcNAc = target: Gal6S(b1-4)GlcNAc
In short: as §1

GalNAc(b1-3)Gal = target: GalNAc(b1-3)Gal
In short: as §1

Glc(a1-4)Glc = target: Glc(a1-4)Glc
In short: as §1

[19] = target: GlcNAc(a1-4)Gal(b1-4)GalNAc
In short: as §1

[20] = target: GlcNAc(a1-4)Gal(b1-4)GlcNAc(b1-3)Gal(b1-4)[Fuc(a1-3)]GlcNAc(b1-3)Gal(b1-4)[Fuc(a1-3)]GlcNAc
In short: as §1

[21] = target: GlcNAc(b1-2)Man(a1-3)[GlcNAc(b1-2)Man(a1-6)]Man(b1-4)GlcNAc(b1-4)GlcNAc
In short: as §1

[22] = target: GlcNAc(b1-3)Gal(b1-4)GlcNAc(b1-3)Gal(b1-4)GlcNAc(b1-2)Man(a1-3)[GlcNAc(b1-3)Gal(b1-4)GlcNAc(b1-3)Gal(b1-4)GlcNAc(b1-2)Man(a1-6)]Man(b1-4)GlcNAc(b1-4)[Fuc(a1-6)]GlcNAc
In short: as §1

[23] = target: GlcNAc(b1-3)Gal(b1-4)GlcNAc(b1-6)[GlcNAc(b1-3)Gal(b1-3)]GalNAc
In short: as §1

GlcNAc(b1-3)GalNAc = target: GlcNAc(b1-3)GalNAc
In short: as §1

[24] = target: Man(a1-2)Man(a1-2)Man(a1-3)Man
In short: as §1

[25] = target: Man(a1-2)Man(a1-6)[Man(a1-3)]Man(a1-6)[Man(a1-2)Man(a1-2)Man(a1-3)]Man
In short: as §1

[26] = target: Man(a1-3)[Man(a1-6)]Man(b1-4)GlcNAc(b1-4)[Fuc(a1-6)]GlcNAc
In short: as §1

Man(a1-6)Man = target: Man(a1-6)Man
In short: as §1

[27] = target: Neu5Ac(a2-3)Gal(b1-3)GlcNAc6S
In short: as §1

[28] = target: Neu5Ac(a2-3)Gal(b1-3)[Neu5Ac(a2-6)]GalNAc
In short: as §1

Neu5Ac(a2-3)Gal(b1-4)Glc = target: Neu5Ac(a2-3)Gal(b1-4)Glc
In short: as §1

[29] = target: Neu5Ac(a2-3)Gal(b1-4)GlcNAc(b1-2)Man
In short: as §1

[30] = target: Neu5Ac(a2-3)Gal(b1-4)GlcNAc(b1-2)[Neu5Ac(a2-3)Gal(b1-4)GlcNAc(b1-4)]Man(a1-3)[GlcNAc(b1-4)][Neu5Ac(a2-3)Gal(b1-4)GlcNAc(b1-2)[Neu5Ac(a2-3)Gal(b1-4)GlcNAc(b1-6)]Man(a1-6)]Man(b1-4)GlcNAc(b1-4)GlcNAc
In short: as §1

[31] = target: Neu5Ac(a2-3)Gal(b1-4)GlcNAc(b1-3)Gal(b1-4)GlcNAc
In short: as §1

[32] = target: Neu5Ac(a2-3)Gal(b1-4)GlcNAc(b1-3)Gal(b1-4)GlcNAc(b1-6)[Gal(b1-3)]GalNAc
In short: as §1

[33] = target: Neu5Ac(a2-3)Gal(b1-4)GlcNAc(b1-6)[Gal(b1-3)]GalNAc
In short: as §1

[34] = target: Neu5Ac(a2-3)Gal(b1-4)[Fuc(a1-3)]GlcNAc(b1-3)Gal(b1-4)[Fuc(a1-3)]GlcNAc(b1-3)Gal(b1-4)[Fuc(a1-3)]GlcNAc
In short: as §1

Neu5Ac(a2-6)Gal(b1-4)Glc = target: Neu5Ac(a2-6)Gal(b1-4)Glc
In short: as §1

[35] = target: Neu5Ac9Ac(a2-3)Gal(b1-3)GlcNAc
In short: as §1

[36] = target: Neu5Gc(a2-3)Gal(b1-4)GlcNAc(b1-3)Gal(b1-4)GlcNAc(b1-2)Man(a1-3)[Neu5Gc(a2-3)Gal(b1-4)GlcNAc(b1-3)Gal(b1-4)GlcNAc(b1-2)Man(a1-6)]Man(b1-4)GlcNAc(b1-4)GlcNAc
In short: as §1

B1: Cohesin-hMARCO (Homo sapiens) (protein)
chain: LDDLDAVRIKVDTVNAKPGDTVRIPVRFSGIPSKGIANCDFVYSYDPNVLEIIEIEPGDIIVDPNPDKSFDTAVYPDRKIIVFLFAEDSGTGAYAITKDGVFATIVAKVKEGAPNGLSVIKFVEVGGFANNDLVEQKTQFFDGGANVGDTTEPATPTTPVTTPTTTDDLDAASVRIVGSSNRGRAEVYYSGTWGTICDDEWQNSDAIVFCRMLGYSKGRALYKVGAGTGQIWLDNVQCRGTESTLWSCTKNSWGHHDCSHEEDAGVECSVHHHHHH
glycan array binding signal (z-score) [1]: 3.9
glycan array binding signal (z-score) (Fuc(a1-2)Gal(b1-4)Glc): 0.78
glycan array binding signal (z-score) [2]: -0.156
glycan array binding signal (z-score) [3]: -0.528
glycan array binding signal (z-score) [4]: 2.72
glycan array binding signal (z-score) [5]: -0.358
glycan array binding signal (z-score) [6]: -0.528
glycan array binding signal (z-score) (Gal(a1-3)Gal(b1-3)GlcNAc): 11.2
glycan array binding signal (z-score) [7]: 2.88
glycan array binding signal (z-score) [8]: -0.296
glycan array binding signal (z-score) (Gal(a1-4)GlcNAc): -0.083
glycan array binding signal (z-score) (Gal(b1-3)Gal): -0.397
glycan array binding signal (z-score) (Gal(b1-3)Gal(b1-4)GlcNAc): -0.262
glycan array binding signal (z-score) [9]: -0.309
glycan array binding signal (z-score) (Gal(b1-3)GlcNAc(b1-2)Man): -0.288
glycan array binding signal (z-score) [10]: -0.434
glycan array binding signal (z-score) [11]: 1.7
glycan array binding signal (z-score) [12]: 5.33
glycan array binding signal (z-score) (Gal(b1-4)Glc6S): -0.057
glycan array binding signal (z-score) [13]: 0.044
glycan array binding signal (z-score) (Gal(b1-4)GlcNAc(b1-2)Man): -0.48
glycan array binding signal (z-score) [14]: -0.462
glycan array binding signal (z-score) [15]: 0.365
glycan array binding signal (z-score) [16]: 1.21
glycan array binding signal (z-score) (Gal3S(b1-3)GalNAc): 0.13
glycan array binding signal (z-score) (Gal3S(b1-4)Glc): 3.03
glycan array binding signal (z-score) [17]: -0.386
glycan array binding signal (z-score) [18]: 3.73
glycan array binding signal (z-score) (Gal4S(b1-4)GlcNAc): -0.154
glycan array binding signal (z-score) (Gal6S(b1-4)GlcNAc): -0.215
glycan array binding signal (z-score) (GalNAc(b1-3)Gal): 3.14
glycan array binding signal (z-score) (Glc(a1-4)Glc): -0.037
glycan array binding signal (z-score) [19]: -0.39
glycan array binding signal (z-score) [20]: -0.104
glycan array binding signal (z-score) [21]: -0.381
glycan array binding signal (z-score) [22]: -0.453
glycan array binding signal (z-score) [23]: -0.586
glycan array binding signal (z-score) (GlcNAc(b1-3)GalNAc): -0.3
glycan array binding signal (z-score) [24]: 3.08
glycan array binding signal (z-score) [25]: -0.013
glycan array binding signal (z-score) [26]: -0.571
glycan array binding signal (z-score) (Man(a1-6)Man): 3.28
glycan array binding signal (z-score) [27]: 0.039
glycan array binding signal (z-score) [28]: -0.255
glycan array binding signal (z-score) (Neu5Ac(a2-3)Gal(b1-4)Glc): -0.436
glycan array binding signal (z-score) [29]: 0.296
glycan array binding signal (z-score) [30]: -0.288
glycan array binding signal (z-score) [31]: -0.514
glycan array binding signal (z-score) [32]: -0.369
glycan array binding signal (z-score) [33]: -0.481
glycan array binding signal (z-score) [34]: -0.404
glycan array binding signal (z-score) (Neu5Ac(a2-6)Gal(b1-4)Glc): -0.411
glycan array binding signal (z-score) [35]: 4.33
glycan array binding signal (z-score) [36]: 0.016
